# In ChEMBL document CHEMBL3433997, “St. Jude Leishmania screening dataset” (2016):
# Legend:
# Type in all cases: functional
# [1] = molecular target: Solute carrier family 2, facilitated glucose transporter member 1 (Homo sapiens) (UniProt P11166); experiment: ST_JUDE_LEISH: Cytotoxicity at 2uM final concentration against transgenic Leishmania Mexicana promastigotes LmGLUT1 that are glucose transport deficient and complemented with the human glucose transporter GLUT1. Activity is measured by DNA content using SYBR green in vitro
# Solute carrier family 2, facilitated glucose transporter member 1 (Homo sapiens), sequence (P11166 whole entry): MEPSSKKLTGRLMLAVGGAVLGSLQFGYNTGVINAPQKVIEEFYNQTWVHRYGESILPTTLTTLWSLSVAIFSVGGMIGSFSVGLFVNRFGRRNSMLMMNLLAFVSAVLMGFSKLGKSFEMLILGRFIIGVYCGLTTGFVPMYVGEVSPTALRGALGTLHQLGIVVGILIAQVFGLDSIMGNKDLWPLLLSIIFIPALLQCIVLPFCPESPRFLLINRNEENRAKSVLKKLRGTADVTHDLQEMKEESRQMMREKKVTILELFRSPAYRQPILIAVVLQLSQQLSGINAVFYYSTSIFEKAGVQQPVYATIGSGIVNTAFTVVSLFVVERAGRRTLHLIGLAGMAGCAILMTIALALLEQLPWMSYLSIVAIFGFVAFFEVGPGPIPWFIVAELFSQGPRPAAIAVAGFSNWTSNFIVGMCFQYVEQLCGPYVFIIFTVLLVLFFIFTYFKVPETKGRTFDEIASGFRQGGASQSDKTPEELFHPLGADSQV
# [2] = molecular target: Hexose transporter 1 (Plasmodium falciparum) (UniProt O97467); experiment: ST_JUDE_LEISH: Cytotoxicity at 2uM final concentration against transgenic Leishmania Mexicana promastigotes LmPfHT that are glucose transport deficient and complemented with the Plasmodium falciparum hexose transporter. Activity is measured by DNA content using SYBR green in vitro
# [3] = molecular target: Glucose transporter (Leishmania mexicana) (UniProt O61059); experiment: ST_JUDE_LEISH: Cytotoxicity at 2uM final concentration against transgenic Leishmania Mexicana promastigotes LmGT2 that are glucose transport deficient and complemented with the L. Mexicana glucose transporter 2. Activity is measured by DNA content using SYBR green in vitro
SMILES,inhibition [1],inhibition [2],inhibition [3]
Nc1nc(N)c2c(ccc3c2cnn3Cc2cccnc2)n1,39.8%,51.2%,38.1%
COc1ccccc1CC1CCCN(C2CCC(NC(=O)c3cc4ccccc4[nH]3)CC2)C1 (configuration not stated),0.46%,0.32%,-0.6%
COc1ccc(CCNC(=O)c2cnc3c(c2)nc(-c2c[nH]c(-c4ccccc4)n2)n3CCc2c[nH]cn2)cc1,1%,-1.24%,2.62%
CCc1ccc(C2CCN(CCCCNC(=O)c3ccc(-c4ccc(Cl)cc4)cc3)CC2)c(O)c1,0.23%,2.44%,2.8%
NC(=O)COc1cccc2c1CCN(CCN1CCC(NC(=O)c3ccc(-c4ccc(Cl)cc4)cc3)CC1)C2,1.06%,4.42%,2.71%
CN(C)CC1c2[nH]c3ccccc3c2CCN1C(=O)Nc1ccc(Cl)c(Cl)c1 (configuration not stated),5.56%,7.79%,5.8%
Cc1[nH]cc(Br)c(=O)c1-c1ccc(Oc2ccccc2)cc1,2.07%,2.3%,1.32%
CC(C)(C)c1ccc(CN2CCC(CNC(=O)c3cc(-c4cccc(C(F)(F)F)c4)cs3)C2)cc1 (configuration not stated),-1.18%,-0.44%,-5.97%
Nc1nc(N)c2cc(NS(=O)(=O)c3ccc(-c4ccccc4)cc3)ccc2n1,4.33%,3.47%,3.56%
